Experimental data published in PubChem BioAssay AID493012 (Sanford-Burnham Center for Chemical Genomics, 2011).
The whole screen tested about 330,000 compounds, of which about 930 (0.28%) were called active. The sample as a whole holds a higher share of actives than the screen did. A number with no mark means an inactive call.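 Rule for the calls: active = inhibition of at least 40% at 20 µM, with no more than 30% in the related APOBEC3A deaminase screen; inactive = the rest.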

Target: DNA dC->dU-editing enzyme APOBEC-3G (Homo sapiens) (UniProt Q9HC16)
Assay: inhibition of human A3G ssDNA deamination – biochemical, fluorescence, single-stranded DNA substrate, uHTS, primary screen (AID 493012);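 note: plate controls were DMSO wells with A3G for no effect and wells lacking A3G enzyme for full effect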
Conditions: recombinant A3G, ssDNA deamination FAM/TAMRA fluorescence; at 20 µM; stronger effect = higher value

DNA dC->dU-editing enzyme APOBEC-3G (Homo sapiens), sequence (Q9HC16 whole entry, looked up): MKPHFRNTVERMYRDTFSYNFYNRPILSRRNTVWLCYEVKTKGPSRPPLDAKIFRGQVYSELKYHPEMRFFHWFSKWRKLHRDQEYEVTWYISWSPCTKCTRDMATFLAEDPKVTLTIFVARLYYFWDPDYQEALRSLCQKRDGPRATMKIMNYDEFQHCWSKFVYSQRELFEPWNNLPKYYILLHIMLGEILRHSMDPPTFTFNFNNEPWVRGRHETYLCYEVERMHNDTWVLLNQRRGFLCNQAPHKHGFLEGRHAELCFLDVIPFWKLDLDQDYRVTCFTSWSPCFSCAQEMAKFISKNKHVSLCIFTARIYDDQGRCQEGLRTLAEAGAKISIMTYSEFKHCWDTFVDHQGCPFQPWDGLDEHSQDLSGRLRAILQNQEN

| Compound | inhibition |
| --- | --- |
| CNC(=O)c1sc(Nc2ccc(OCc3ccccc3)cc2)nc1C | -1.98% |
| COc1cc(C(=S)N2CCOCC2)ccc1O | -1.79% |
| COc1ccc2[nH]c(=S)cc(C)c2c1 | 45.8% (active) |
| O=C(Cc1ccsc1)N1CCN(S(=O)(=O)c2cc(C(F)(F)F)cc(C(F)(F)F)c2)CC1 | -3.29% |
| COc1ccc(OC)c(-n2c(-c3ccn[nH]3)n[nH]c2=S)c1 | 6.84% |
| CCCN1C2CCCC1CC(NC(=O)NC13CC4CC(CC(C4)C1)C3)C2 (stereo not drawn) | -7.31% |
| CCN(CC)CC(=O)Nc1sc2c(c1C(=O)c1ccccc1C)CCC2 | 1.14% |
| O=C(Cn1cnc([N+](=O)[O-])n1)NCCc1ccccc1 | 61.5% (active) |
| Cc1ccc(CN2CCN(/N=C/c3ccco3)CC2)c(C)c1 | -10.3% |
| Cc1n[nH]c(=S)n1/N=C/c1ccc(Br)o1 | 40.4% (active) |
| Cc1cc(-c2ccccc2)nc(N2CCC(C(=O)NC34CC5CC(CC(C5)C3)C4)CC2)n1 | -9.15% |
| Cc1cc(C)c2c(-c3ccc(F)cc3)c(C#N)c(=O)n(C)c2n1 | 53.9% (active) |
| Cc1ccc(C)c(S(=O)(=O)Nc2cc(C)on2)c1 | -6.75% |
| COc1ccc(CNC(=O)C(=O)N2CCC3(CC2)OCCN3S(=O)(=O)c2ccc(C)cc2)cc1 | -5.73% |
| CCOC(=O)c1sc(=S)n2c1[nH]c(=O)c1ccc(C(=O)OC)cc12 | 41.3% (active) |
| CCOC(=O)NC(=O)C(=CNc1cccc(OC)c1)C(=O)NC(=O)OCC | -5.67% |
| O=C(CSc1ncccn1)NCCc1ccccc1 | -0.062% |
| S=c1[nH]nc(Nc2ccccc2)s1 | 42.7% (active) |
| FC(F)(F)C1CCCN(c2nsc3ccccc23)C1 (stereo not drawn) | 72.5% (active) |
| O=C(C1CC(=O)N(C2CCCCC2)C1)N1CCN(c2ccccc2)CC1 (stereo not drawn) | -5.67% |
| O=C(NC(=S)Nc1ccc2oc(=O)ccc2c1)c1ccc(-c2cccc(Cl)c2Cl)o1 | -0.008% |

| Compound | inhibition |
| --- | --- |
| CCn1cc(C(=O)NCC(=O)NC(C)(C)CO)c(=O)c2cc3c(cc21)OCO3 | 5.44% |
| CN(C)c1ccc(C(CNC(=O)c2ccc(F)cc2)c2c[nH]c3ccccc23)cc1 (stereo not drawn) | -2.56% |
| CCOC(=O)C(Sc1ncc(C#N)c(N)n1)C(C)C (stereo not drawn) | 1.62% |
| COc1ccc2[nH]c(C(=O)N3CCN(C)CC3)c(C)c2c1 | -7.04% |
| COc1ccc(Cn2c(=O)sc3ccccc32)cc1OC | -9.67% |
| O=C(CCn1c(=O)oc2ccccc21)Nc1ccon1 | -6.36% |
| O=C(COc1cc(Cl)c(Cl)cc1Cl)NC(=O)NC1CCCC1 | -1.68% |
| CC(=O)Nc1ccc(S(=O)(=O)Nc2ccc(N3CCCCC3)cc2)cc1 | -1.93% |
| CC(C)c1ccc(NC(=O)COC(=O)c2ccc(CN3CCCC3=O)cc2)cc1 | -5.19% |
| CCOC(=O)C1=C(c2ccccc2)NC(=O)NC1c1cc(OCC)c(O)c([N+](=O)[O-])c1 (stereo not drawn) | -2.96% |
| S=c1[nH]nc(NCCc2ccccc2)s1 | 43.1% (active) |
| CC(C)NC(=O)NNc1c(Cl)cncc1Cl | -7.21% |
| Cc1cccc(-n2c(N)c(C(=O)N3CCN(C)CC3)sc2=S)c1 | 62.1% (active) |
| CC(C)NC(=O)c1ccc(Sc2ccccc2)c([N+](=O)[O-])c1 | -2.3% |
| CCCc1nc2scc(-c3ccc(C)cc3)c2c(=O)n1N | -7.79% |
| Cc1ccc(NCc2n[nH]c(=S)n2-c2ccccc2)cc1Cl | 10.6% |
| CCOc1ccc(-c2n[nH]c(=S)n2/N=C/c2cc3c(cc2[N+](=O)[O-])OCO3)cc1 | 1.59% |
| O=C(CSc1nc2[nH]ncc2c(=O)[nH]1)Nc1ccc(F)cc1 | -9.68% |
| COc1cc(/C=N/n2c(C)n[nH]c2=S)ccc1OCc1ccccc1 | 9.64% |
| CC(C)(C)c1nnc(NC(=O)C2c3ccccc3Oc3ccccc32)s1 | 53.3% (active) |
| COC(=O)c1cccc(N(C(=O)c2ccco2)C(C(=O)NC2CCCC2)c2ccco2)c1 (stereo not drawn) | 0.606% |

| Compound | inhibition |
| --- | --- |
| O=c1[nH]n2c(-c3ccccc3)nc(O)c2c2ccccc12 | -3.66% |
| Cc1ccc(S(=O)(=O)CC(=O)Nc2sc(C)c(C)c2C(N)=O)cc1 | 19.4% |
| CCOc1ccc(CCNC(=O)COC(=O)c2c(OC)cccc2OC)cc1OCC | -6.63% |
| Cc1cc(C)n(C(=O)c2ccc(C)c(S(=O)(=O)N3CCOCC3)c2)n1 | 0.652% |
| CCCCn1c(N)c(N(CCOC)C(=O)c2sc3ccccc3c2Cl)c(=O)[nH]c1=O | -7.98% |
| CCn1cc(C(=O)N2CC(C)CC(C)C2)c(=O)c2cc(S(=O)(=O)N3CCCC3)ccc21 (stereo not drawn) | -1.06% |
| N#Cc1ccccc1-n1c(N)c(C(=O)N2CCCC2)sc1=S | 25.4% |
| O=c1c2ccccc2nnn1CSc1nc2sc3c(c2c(=O)n1CC1CCCO1)CCC3 (stereo not drawn) | -0.082% |
| Cc1ccc(OCc2n[nH]c(=S)n2-c2ccccc2)cc1 | 9.43% |
| CCOC(=O)c1ccc(Nc2cc3ccccc3c(=O)[nH]2)cc1 | -6.08% |
| O=C(CN1CCN(C2CCS(=O)(=O)C2)CC1)N1N=C(c2ccc(Cl)cc2)CC1c1ccco1 (stereo not drawn) | -3.9% |
| COCc1c(N)c(C)nc(Cl)c1C#N | 66.3% (active) |
| COc1ccc(OCc2nnc3n2N=C(c2ccccc2)C(CC(=O)O)S3)cc1 (stereo not drawn) | 65.2% (active) |
| S=c1[nH]nc(-c2cccs2)n1/N=C/c1cn(-c2ccccc2)nc1-c1ccc(Cl)cc1 | -2.77% |
| CCCNC(=S)N1CCC(NC(=O)C23CC4CC(CC(C4)C2)C3)CC1 | -5.11% |
| COc1cc(OC)c(NC(=O)C2CCCN2C(=O)OCc2ccccc2)cc1Cl (stereo not drawn) | -7.18% |
| CC1=C/C(=N\OS(=O)(=O)c2ccccc2)C=CC1=O | 71.9% (active) |
| CC(C(=O)O)n1cnc2sc3c(c2c1=O)CCCC3 (stereo not drawn) | -3.08% |
| COc1cccc(OCc2nnc3n2N=C(c2ccccc2)C(CC(=O)O)S3)c1 (stereo not drawn) | -9.67% |
| Cc1ccccc1N1CC(C(=O)Nc2ccc3c(c2)OCO3)CC1=O (stereo not drawn) | -5.81% |
| Cc1ccc(S(=O)(=O)N(C)CC(=O)NCCc2c[nH]c3ccccc23)cc1 | 49.6% (active) |
